The source made the active and inactive calls. How the source made its calls: active means hit-call score of the fitted dose curve at least 0.9, where 1 is the maximum; inactive means score below 0.9.
Assay: BSK_SAg_SRB: Viability Assessment in the BioMAP Diversity Plus: SAg Assay (AID 2283096);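 further: cells read one day after compound addition; hits may be either gain or loss of signal compared with DMSO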
Conditions: primary human HUVEC with PBMC
Procedure, shortened: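 Compounds were added to a human vascular co-culture of umbilical vein endothelium and PBMC. After 24 h, parallel cultures were fixed with 10% TCA, stained with 0.1% sulforhodamine B and read at 560 nm. Gain or loss of signal was fitted relative to DMSO.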

SMILES | outcome | AC50
CCn1nc(Cc2ccccc2)cc1C1CCN(C[C@H]2C[C@H](N(C)[C@@H](C(=O)O)C(C)C)C[C@@H]2c2cccc(F)c2)CC1 | inactive | 
COC(=O)c1ccccc1O | inactive | 
CC(C)=CCC/C(C)=C\CO | inactive | 
CC(C)CCCCCCOC(=O)c1ccc(C(=O)OCCCCCCC(C)C)c(C(=O)OCCCCCCC(C)C)c1 | inactive | 
CCOC(=O)CC(CC(=O)OCC)(OC(C)=O)C(=O)OCC | inactive | 
CC1(C)C(=O)N(Br)C(=O)N1Br | inactive | 
Clc1nc(Cl)c(Cl)c(Cl)c1Cl | inactive | 
O=c1n(CC2CO2)c(=O)n(CC2CO2)c(=O)n1CC1CO1 (centres undefined) |  | 17.5 µM (active)
CC[C@H]1OC(=O)[C@H](C)[C@@H](O[C@H]2C[C@@](C)(OC)[C@@H](O)[C@H](C)O2)[C@H](C)[C@@H](O[C@@H]2O[C@H](C)C[C@H](N(C)C)[C@H]2O)[C@](C)(O)C[C@@H](C)C(=O)[C@H](C)[C@@H](O)[C@]1(C)O | inactive | 
CC(=O)OC[C@H]1O[C@@](COC(C)=O)(O[C@H]2O[C@H](COC(C)=O)[C@@H](OC(C)=O)[C@H](OC(C)=O)[C@H]2OC(C)=O)[C@@H](OC(C)=O)[C@@H]1OC(C)=O | inactive | 
Cc1ccc(S(=O)(=O)O)cc1C | inactive | 
CC(O)CN(CCN(CC(C)O)CC(C)O)CC(C)O (centres undefined) | inactive | 
CCC(C)(C)C(=O)O[C@H]1C[C@@H](C)C=C2C=C[C@H](C)[C@H](CC[C@@H]3C[C@@H](O)CC(=O)O3)[C@H]21 |  | 1.32 µM (active)
O=C1CCCCCN1 | inactive | 
COc1cccc(-c2ccc(/C=C\CN3CCCCCC3)cc2Cl)c1 |  | 27.2 µM (active)
CCCCC(CC)COC(=O)CCCCCCCCC(=O)OCC(CC)CCCC (centres undefined) | inactive | 
CC[C@H]1CC[C@H](NCc2cc3c(cc2OC)[C@H]2C[C@H]2C(=O)N3C)[C@H](c2ccccc2)N1 | inactive | 
CCCCCCCCCCCCc1ccccc1 | inactive | 
CC(=O)c1ccc2c(c1)[C@H](NC(=O)c1ccc(F)cc1)[C@@H](O)C(C)(C)O2 | inactive | 
CCCCCCCCCCCCCCCO |  | 34.6 µM (active)
CC(C)=CCC/C(C)=C/CO | inactive | 
CCCC(=O)OCC | inactive | 
CCCCC(CC)COC(=O)c1ccc(C(=O)OCC(CC)CCCC)cc1 (centres undefined) | inactive | 
COCCOc1cc2cc(C(=O)NC3CCN(C(C)C)CC3)n(CC(=O)Nc3ccc(Cl)cn3)c2cn1 | inactive | 
Cc1ccc(O)cc1 | inactive | 
C[C@](N)(Cc1ccc(O)c(O)c1)C(=O)O | inactive | 
O=C(CCCCCCCCc1cccnc1)N1CCC(C=C(c2ccccc2)c2ccccc2)CC1 |  | 12.7 µM (active)
C=CC(=C)CCC=C(C)C | inactive | 
O=C1OC(=O)C2C3C=CC(C3)C12 (centres undefined) | inactive | 
